Binding signal data for seven sequences are collected here from PMC7862700, “An all-to-all approach to the identification of sequence-specific readers for epigenetic DNA modifications on cytosine”.

What all share (assay): DAPPL (digital affinity profiling via proximity ligation, sequencing); 10 mM Tris-HCl pH 7.5, 50 mM NaCl, 1 mM DTT, 4% glycerol, room temperature, 30 min; GST-TFs on glutathione beads, 16-mer random dsDNA library, 0.1% formaldehyde crosslink after washing; high values mean tight binding
Settings in all cases: protein: recombinant; tags: N-terminal GST; dsDNA, one strand shown

Experiment [1] deals with T1, FLI1 (Homo sapiens, UniProt Q01543 1-452).
T1 sequence: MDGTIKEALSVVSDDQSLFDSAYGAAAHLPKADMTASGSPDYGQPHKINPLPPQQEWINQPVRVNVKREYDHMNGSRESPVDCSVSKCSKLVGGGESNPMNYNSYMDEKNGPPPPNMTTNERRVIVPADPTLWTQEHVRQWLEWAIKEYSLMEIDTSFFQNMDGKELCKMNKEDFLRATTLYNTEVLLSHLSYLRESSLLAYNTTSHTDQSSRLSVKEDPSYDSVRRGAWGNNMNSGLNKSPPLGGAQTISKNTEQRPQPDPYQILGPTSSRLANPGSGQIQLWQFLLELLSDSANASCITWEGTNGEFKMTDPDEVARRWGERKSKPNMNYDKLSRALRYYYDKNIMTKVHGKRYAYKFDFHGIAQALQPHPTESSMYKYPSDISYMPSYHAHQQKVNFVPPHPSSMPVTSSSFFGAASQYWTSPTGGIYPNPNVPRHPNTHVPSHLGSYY
In a few lines:
(§1)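 Sequencing on an Illumina NextSeq500 followed washing, crosslinking with 0.1% formaldehyde, proximity ligation (BsaI/T4 ligase, 1 h, 37 °C) and PCR amplification of pools that had been incubated for 30 min at room temperature with 200 nmole of a random double-stranded 16-mer DNA library in Tris/NaCl/DTT/glycerol buffer. Each pool held DNA-barcoded human transcription factors, expressed in yeast as GST fusions and captured on glutathione beads, plus a tag-only sample. Binding signal is a hexamer's read frequency for a factor divided by its frequency in the tag-only sample.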

Experiment [2] concerns the target T2, ELK1 (Homo sapiens, UniProt P19419 1-428).
T2 sequence: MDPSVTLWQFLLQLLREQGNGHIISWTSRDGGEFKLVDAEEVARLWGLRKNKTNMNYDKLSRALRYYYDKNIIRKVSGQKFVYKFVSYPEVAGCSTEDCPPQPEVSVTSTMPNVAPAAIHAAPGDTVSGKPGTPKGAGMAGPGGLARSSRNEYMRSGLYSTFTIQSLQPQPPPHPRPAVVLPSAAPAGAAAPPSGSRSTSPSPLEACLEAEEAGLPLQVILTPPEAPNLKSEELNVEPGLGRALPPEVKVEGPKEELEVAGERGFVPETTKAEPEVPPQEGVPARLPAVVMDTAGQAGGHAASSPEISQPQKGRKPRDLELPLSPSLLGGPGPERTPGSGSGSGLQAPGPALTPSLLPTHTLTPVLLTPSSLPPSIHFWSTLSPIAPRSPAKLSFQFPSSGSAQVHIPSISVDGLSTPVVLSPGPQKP
The method, boiled down:
as §1

In experiment [3] the target is T3, GABPA (Homo sapiens, UniProt Q06546 1-454).
T3 sequence: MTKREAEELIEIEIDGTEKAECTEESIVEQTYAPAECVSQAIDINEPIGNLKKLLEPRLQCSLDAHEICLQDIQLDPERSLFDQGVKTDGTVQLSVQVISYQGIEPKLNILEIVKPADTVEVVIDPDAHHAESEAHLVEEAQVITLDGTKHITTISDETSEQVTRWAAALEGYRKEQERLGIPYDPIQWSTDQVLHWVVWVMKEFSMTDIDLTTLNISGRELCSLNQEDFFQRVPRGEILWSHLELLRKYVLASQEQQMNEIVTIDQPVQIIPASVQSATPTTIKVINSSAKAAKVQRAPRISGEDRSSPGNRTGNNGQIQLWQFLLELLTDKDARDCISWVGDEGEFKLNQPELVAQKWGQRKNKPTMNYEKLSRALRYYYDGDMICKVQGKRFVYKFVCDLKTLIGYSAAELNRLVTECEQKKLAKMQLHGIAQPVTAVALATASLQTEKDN
In a few lines: as §1

Experiment [4] deals with T4, ERG (Homo sapiens, UniProt P11308 1-479).
T4 sequence: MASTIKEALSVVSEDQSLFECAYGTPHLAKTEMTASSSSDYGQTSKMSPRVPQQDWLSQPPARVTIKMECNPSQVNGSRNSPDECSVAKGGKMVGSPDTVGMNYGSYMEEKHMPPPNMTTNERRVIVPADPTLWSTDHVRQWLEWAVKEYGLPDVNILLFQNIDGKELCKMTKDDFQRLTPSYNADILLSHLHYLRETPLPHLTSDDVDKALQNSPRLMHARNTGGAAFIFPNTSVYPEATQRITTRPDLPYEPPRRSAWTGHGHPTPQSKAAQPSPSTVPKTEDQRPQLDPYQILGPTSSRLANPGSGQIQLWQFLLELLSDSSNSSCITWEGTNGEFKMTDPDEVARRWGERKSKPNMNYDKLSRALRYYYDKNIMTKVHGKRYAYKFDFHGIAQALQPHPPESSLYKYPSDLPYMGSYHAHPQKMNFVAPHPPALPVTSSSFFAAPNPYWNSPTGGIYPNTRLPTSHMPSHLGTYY
The method, boiled down:
as §1

For experiment [5], the target named is ELF1 (Homo sapiens, UniProt P32519 1-619). In a few lines:
as §1

Experiment [6] has as its target T5, EHF (Homo sapiens, UniProt Q9NZC4 1-300).
T5 sequence: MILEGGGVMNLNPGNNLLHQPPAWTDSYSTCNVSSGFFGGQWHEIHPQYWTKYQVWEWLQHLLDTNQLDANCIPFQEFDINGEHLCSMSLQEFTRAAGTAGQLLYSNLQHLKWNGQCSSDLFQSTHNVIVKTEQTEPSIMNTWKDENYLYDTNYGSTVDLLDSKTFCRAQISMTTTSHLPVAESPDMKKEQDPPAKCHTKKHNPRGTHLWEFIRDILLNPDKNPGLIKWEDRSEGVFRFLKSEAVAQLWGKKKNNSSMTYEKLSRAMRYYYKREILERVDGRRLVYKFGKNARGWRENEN
The method, boiled down:
as §1

The target in experiment [7] is SPI1 (Homo sapiens, UniProt P17947 1-270). In a few lines:
as §1

Experiment [8] concerns the target SPIB (Homo sapiens, UniProt Q01892 1-262). The method, boiled down:
as §1

The target of experiment [9] is T6, ELK3 (Homo sapiens, UniProt P41970 1-407).
T6 sequence: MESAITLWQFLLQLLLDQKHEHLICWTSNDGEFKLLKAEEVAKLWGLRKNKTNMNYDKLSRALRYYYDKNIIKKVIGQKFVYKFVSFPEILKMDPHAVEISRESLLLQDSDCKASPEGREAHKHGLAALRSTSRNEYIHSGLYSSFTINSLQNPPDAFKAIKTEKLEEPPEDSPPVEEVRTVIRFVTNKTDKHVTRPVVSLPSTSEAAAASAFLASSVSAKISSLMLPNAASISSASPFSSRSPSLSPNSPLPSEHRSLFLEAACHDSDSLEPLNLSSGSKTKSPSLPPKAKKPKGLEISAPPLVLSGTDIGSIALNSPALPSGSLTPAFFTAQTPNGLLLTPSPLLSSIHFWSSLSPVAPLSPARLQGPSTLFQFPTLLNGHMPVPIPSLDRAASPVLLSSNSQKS
In a few lines:
as §1

Sequence of SPIB (Q01892 whole entry): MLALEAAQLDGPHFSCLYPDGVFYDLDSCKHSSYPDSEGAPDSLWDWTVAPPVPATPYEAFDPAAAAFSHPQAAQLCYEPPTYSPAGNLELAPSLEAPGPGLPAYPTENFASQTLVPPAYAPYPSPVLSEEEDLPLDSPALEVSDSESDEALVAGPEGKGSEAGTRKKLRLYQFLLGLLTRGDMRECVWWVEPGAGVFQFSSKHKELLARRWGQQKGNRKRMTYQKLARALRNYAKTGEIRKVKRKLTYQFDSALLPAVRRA
Sequence of ELF1 (P32519 whole entry): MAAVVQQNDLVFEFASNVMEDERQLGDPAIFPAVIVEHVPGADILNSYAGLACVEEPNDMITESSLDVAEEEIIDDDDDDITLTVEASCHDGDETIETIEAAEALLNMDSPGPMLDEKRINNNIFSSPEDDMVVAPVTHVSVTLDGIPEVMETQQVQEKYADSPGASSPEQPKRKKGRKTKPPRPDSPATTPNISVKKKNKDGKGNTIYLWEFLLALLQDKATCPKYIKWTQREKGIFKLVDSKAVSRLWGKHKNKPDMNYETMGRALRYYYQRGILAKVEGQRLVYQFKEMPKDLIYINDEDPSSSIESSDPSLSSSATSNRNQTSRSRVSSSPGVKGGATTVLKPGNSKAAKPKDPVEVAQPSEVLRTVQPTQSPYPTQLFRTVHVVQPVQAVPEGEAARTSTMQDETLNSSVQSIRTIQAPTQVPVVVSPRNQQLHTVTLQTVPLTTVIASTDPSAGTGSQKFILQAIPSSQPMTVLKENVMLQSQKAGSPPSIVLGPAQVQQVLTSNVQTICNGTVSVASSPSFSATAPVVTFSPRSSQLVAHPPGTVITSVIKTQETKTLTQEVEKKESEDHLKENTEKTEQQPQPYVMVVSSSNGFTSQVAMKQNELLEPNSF

Take ATGCCT: the binding signal was 1.38 fold enrichment (6-mer frequency, TF over GST control) in [1]; 1.4 fold enrichment (6-mer frequency, TF over GST control) in experiment [2]; 1.52 fold enrichment (6-mer frequency, TF over GST control) in [3]; 1.48 fold enrichment (6-mer frequency, TF over GST control) in experiment [4]; 1.35 fold enrichment (6-mer frequency, TF over GST control) in experiment [5]; 1.42 fold enrichment (6-mer frequency, TF over GST control) in experiment [6]. Further, the binding signal in experiment [7] is 1.32 fold enrichment (6-mer frequency, TF over GST control); in [8], 1.45 fold enrichment (6-mer frequency, TF over GST control); in experiment [9], 1.22 fold enrichment (6-mer frequency, TF over GST control).
TACTTT: the binding signal in experiment [1] is 1.32 fold enrichment (6-mer frequency, TF over GST control); in experiment [2], 1.48 fold enrichment (6-mer frequency, TF over GST control); in [3], 1.41 fold enrichment (6-mer frequency, TF over GST control); in experiment [4], 1.29 fold enrichment (6-mer frequency, TF over GST control); in experiment [5], 1.34 fold enrichment (6-mer frequency, TF over GST control); in [6] it was 1.39 fold enrichment (6-mer frequency, TF over GST control). The binding signal in experiment [7] was 1.25 fold enrichment (6-mer frequency, TF over GST control); in experiment [8] it was 1.36 fold enrichment (6-mer frequency, TF over GST control); in [9], 1.11 fold enrichment (6-mer frequency, TF over GST control).
CGATTA: the binding signal in experiment [1] was 1.15 fold enrichment (6-mer frequency, TF over GST control); in experiment [2], 1.07 fold enrichment (6-mer frequency, TF over GST control); in experiment [3], 1.17 fold enrichment (6-mer frequency, TF over GST control); in experiment [4], 1.16 fold enrichment (6-mer frequency, TF over GST control); in experiment [5], 1.15 fold enrichment (6-mer frequency, TF over GST control); in experiment [6], 1.11 fold enrichment (6-mer frequency, TF over GST control). Further, the binding signal was 1.09 fold enrichment (6-mer frequency, TF over GST control) in [7]; 1.13 fold enrichment (6-mer frequency, TF over GST control) in experiment [8]; 1.19 fold enrichment (6-mer frequency, TF over GST control) in experiment [9].
With ATGAGC, the binding signal in experiment [1] was 1.11 fold enrichment (6-mer frequency, TF over GST control); in [2], 1.27 fold enrichment (6-mer frequency, TF over GST control); in [3], 1.33 fold enrichment (6-mer frequency, TF over GST control); in experiment [4], 1.2 fold enrichment (6-mer frequency, TF over GST control); in experiment [5] it was 1.24 fold enrichment (6-mer frequency, TF over GST control); in experiment [6] it was 1.18 fold enrichment (6-mer frequency, TF over GST control). Moreover, the binding signal in [7] was 1.13 fold enrichment (6-mer frequency, TF over GST control); in [8] it was 1.24 fold enrichment (6-mer frequency, TF over GST control); in [9] it was 1.19 fold enrichment (6-mer frequency, TF over GST control).
For ATTGCA, the binding signal is 1.17 fold enrichment (6-mer frequency, TF over GST control) in experiment [1]; 1.31 fold enrichment (6-mer frequency, TF over GST control) in [2]; 1.19 fold enrichment (6-mer frequency, TF over GST control) in experiment [3]; 1.21 fold enrichment (6-mer frequency, TF over GST control) in experiment [4]; 1.17 fold enrichment (6-mer frequency, TF over GST control) in experiment [5]; 1.14 fold enrichment (6-mer frequency, TF over GST control) in experiment [6]. Besides, the binding signal in experiment [7] was 1.19 fold enrichment (6-mer frequency, TF over GST control); in [8] it was 1.17 fold enrichment (6-mer frequency, TF over GST control); in experiment [9] it was 1.24 fold enrichment (6-mer frequency, TF over GST control).
Turning to TTGTCT, the binding signal in [1] is 1.29 fold enrichment (6-mer frequency, TF over GST control); in experiment [2] it was 1.23 fold enrichment (6-mer frequency, TF over GST control); in [3] it was 1.33 fold enrichment (6-mer frequency, TF over GST control); in experiment [4], 1.15 fold enrichment (6-mer frequency, TF over GST control); in experiment [5], 1.27 fold enrichment (6-mer frequency, TF over GST control); in experiment [6] it was 1.18 fold enrichment (6-mer frequency, TF over GST control). In addition, the binding signal in experiment [7] is 1.19 fold enrichment (6-mer frequency, TF over GST control); in [8] it was 1.15 fold enrichment (6-mer frequency, TF over GST control); in experiment [9] it was 1.31 fold enrichment (6-mer frequency, TF over GST control).
Take GTTTCT: the binding signal in experiment [1] was 1.36 fold enrichment (6-mer frequency, TF over GST control); in experiment [2], 1.17 fold enrichment (6-mer frequency, TF over GST control); in experiment [3], 1.26 fold enrichment (6-mer frequency, TF over GST control); in [4] it was 1.22 fold enrichment (6-mer frequency, TF over GST control); in experiment [5] it was 1.29 fold enrichment (6-mer frequency, TF over GST control); in experiment [6] it was 1.28 fold enrichment (6-mer frequency, TF over GST control). In addition, the binding signal in experiment [7] is 1.31 fold enrichment (6-mer frequency, TF over GST control); in experiment [8] it was 1.25 fold enrichment (6-mer frequency, TF over GST control); in [9], 1.14 fold enrichment (6-mer frequency, TF over GST control).
